KDM5B inh: Primary screen for KDM5B Histone Demethylases FDH-coupled qHTS | Potency, µM (top dose mostly 57.7 µM), actives largely listed as inhibitors | hit rate 2.6% among 220,000 | AID 1347165, 2019 | KDM5B demethylase, FDH-coupled NADH fluorescence (FDH is formaldehyde dehydrogenase) | Lysine-specific demethylase 5B (Homo sapiens), Q9UGL1; active = well fitted inhibition curve with a large enough effect; also: 0% is about no effect; nearly all actives have a fitted effect of over 70% in size
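Compound dilutions met 200 nM (final) KDM5BΔAP for 10 min at room temperature before substrate addition. The substrate mix held 12.5 µM H3K4me3 with cofactors 25 µM α-ketoglutarate and 50 µM Fe²⁺. NADH signal gain over 30 min defined activity.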
* marks the source's active call; other numbers are inactive results; i = inactive; ! = a repeat was not active. This excerpt belongs to a sample that is enriched for hits. Potency is read from the fitted curve at half-maximal effect.

SMILES | KDM5B inh
COc1cccc(CC(=O)NC(c2ccccc2)c2ccccc2)c1 | i
CC1(C)CC(NC(=S)Nc2cc(F)cc(F)c2)CC(C)(C)N1 | i
COC(=O)c1c(NC(=O)c2ccncc2)sc(C(=O)Nc2ccccc2)c1C | i
CCC1=C(C(=O)OC)C(c2cccc(C)c2)N2C(CC(=O)NCC3CC3)=CSC2=N1 (centres undefined) | i
COc1ccc(-c2ccnc(N[C@H]3CO[C@H]4[C@@H]3OC[C@@H]4NC(=O)Nc3ccc(C(C)=O)cc3)n2)cc1 | i
CCCNC(=O)COc1cc(C)c2c(C)nn(-c3ccc(CC)cc3)c2n1 | i
NC(=O)C1CCN(C(=O)c2cc(-c3ccncc3)nc3ccccc23)CC1 | i
CSc1nnc(NC(=O)c2cc(=O)c3ccccc3o2)s1 | i
Cc1cccc(-c2cccc(NC(=O)C3CCCN(C(=O)c4cccc(C)n4)C3)c2)c1 (centres undefined) | i
CC(C)n1cc2cc(C(=O)Nc3ccc4c(c3)OCCO4)sc2c1 | i
CC1(C)C(=O)N(CCOc2ccccc2)[C@H]2CN(Cc3ccc4c(c3)CCO4)C[C@@H]2[S+]1(=O)[O-] | i
c1ccc(-c2ccnc3nc(-c4cccs4)nn23)cc1 | 32µM*
CC(=O)N1CCC(C(=O)NCC2CCN(c3cc(-c4ccc(Cl)cc4)[nH]n3)CC2)CC1 | i
Cc1ccc(C(=O)NC2CCN(c3cc(-c4cccs4)[nH]n3)C2)cc1F (centres undefined) | 4µM*
COC[C@@H]1CN(C(=O)c2cc3ccc(OC)cc3[nH]2)C[C@H]1C(N)=O | i
CCc1ccc(NC(=O)Cn2cc(S(=O)(=O)c3ccc(OC)cc3)c(=O)c3ccccc32)cc1 | i
CN(c1ccc(F)cc1)C1CN(C(=O)OC(C)(C)C)C1 | i
CCOc1ccccc1NC(=O)Nc1cccc(-c2ccc(N3CCOCC3)nn2)c1 | i
CN(CC(=O)Nc1ccccc1C(=O)NC1CC1)Cc1ccc(F)cc1 | i
O=C(NCc1ccccc1Cl)c1noc(-c2ccc(F)cc2)n1 | i
O=CNc1ccc(O)cc1 | i
CCC(=O)N(C1CCOCC1)C1CCN(S(=O)(=O)c2ccc(F)c(F)c2)CC1 | i
Cc1ccccc1-c1nccn2c(C3CN(C(=O)c4cc5ccccc5[nH]4)C3)ncc12 | 50µM*
COc1cccc(-c2cnc3n[nH]c(-c4ccccc4)c3n2)c1 | 35µM*
COc1ccccc1CC(=O)N1CCCc2ncc(C(=O)NCCOc3ccccc3)cc21 | i
SMILES | KDM5B inh
COc1cccc(-c2cc3c(=O)n(CCNC(=O)c4cc(F)ccc4F)ccn3n2)c1 | i
O=C(COc1ccccc1)N1CCNc2cnc(Nc3cccc(F)c3)nc2C1 | 35µM*
O=C(c1nc(-c2cccc(C(F)(F)F)c2)c2ccccn12)N1CCOCC1 | 28µM*
CCC(=O)N1CC(C(=O)N2CCN(c3ccccn3)CC2)C2(CCOCC2)C1 (centres undefined) | 32µM*
COc1ccc(-c2ccc3nnc(CNC(=O)c4ccc(F)c(Cl)c4)n3n2)cc1 | 28µM*
CN(C)C(=O)C1CN(C(=O)CCc2ncc(-c3ccc(F)cc3)o2)c2ccccc2O1 (centres undefined) | i
O=C(c1c[nH]c2ccccc12)N1CCC(Cc2nncn2CC2CC2)C1 (centres undefined) | i
CSCC(=O)Nc1ccc2n(c1=O)C[C@H]1C[C@@H]2CN(C(=O)c2ccc(-c3ccccc3)cc2)C1 | i
O=C1COCCN1c1cc(-c2cccc(F)c2)cn2cncc12 | 35µM*
O=C1CCCC2=C1C(c1cc(Cl)ccc1O)C1=C(CCCC1=O)O2 | i
N#Cc1nc(C2CC2)oc1N1CCN(Cc2ccccc2F)CC1 | i
COc1ccccc1NC(=O)c1cc(-c2cccnc2)nc2ccccc12 | i
Cc1csc(NC(=O)[C@@H]2C[C@@H](c3cccc(C(F)(F)F)c3)N(Cc3cnn(C)c3)C2)n1 | i
CC(C)(CNC(=S)Nc1cccc(C(F)(F)F)c1)N1CCCCC1 | i
C[S+](=O)([O-])c1ccc(-c2nc(C(=O)NC3CC3)n3ccccc23)cc1 | i
Cc1ccccc1OCC(O)Cn1c(N)nc2c1c(=O)n(C)c(=O)n2C (centres undefined) | i
c1cnc2[nH]cc(-c3nc4ccncc4[nH]3)c2c1 | 35µM*!
O=C(Cc1cccc(F)c1)N1CC(F)(F)C[C@H]1c1nc(C2CC2)no1 | i
c1cncc(COc2cc3c(cn2)NCCN(Cc2ccsc2)C3)c1 | 35µM*
CCNC(=O)N(C1CC1)C1CCOC2(CCN(C(=O)Cc3cccc(C)c3)CC2)C1 (centres undefined) | i
CC(C)(C)c1ccc(NC(=O)O[C@@H]2CO[C@H]3[C@@H]2OC[C@@H]3Nc2nccc(-c3ccccc3)n2)cc1 | i
Cc1ccccc1C(=O)Oc1cccc(C)c1C | i
C[S+](=O)([O-])c1ccc(-c2cc(C(=O)NCCc3ccc(Cl)cc3)nn3cccc23)cc1 | i
CC1(COCC2CC2)COc2ccc(C(=O)Nc3ccccc3)cc2N1 (centres undefined) | 25µM*
CC(=O)c1c(C)oc2c(Cl)cc(NS(=O)(=O)c3ccc4ccccc4c3)cc12 | i
SMILES | KDM5B inh
CN(C)c1ncccc1CNC(=O)C1CCCN(S(C)(=O)=O)C1 (centres undefined) | i
N#Cc1ccc(Oc2cccc(C(=O)OCC(=O)c3ccccc3)c2)cc1C#N | i
Cc1ccccc1-n1nc(-c2c(C)nc3scc(CC(=O)NC(C)C)n3c2=O)cc1C | 28µM*
CC(Sc1nnc(C2CC2)n1Cc1ccccc1)C(=O)Nc1ccnn1C(C)C (centres undefined) | i
CN1CCN(CC(O)COc2ccc(CN3CC(c4ccccn4)C3)cc2)CC1 (centres undefined) | i
C[C@@H](c1ccccc1)N1C(=O)[C@@H]2CN(C(=O)c3ccc(N(C)C)cc3)CCN2C1=O | i
COc1ccc(-c2nc3cc(NC(=O)c4ccccc4I)ccc3o2)cc1 | i
Cc1oc(-c2cccc(Cl)c2)nc1CN1CCOCC1 | i
CCCc1noc(-c2ccn3c(CNC(=O)c4ccccc4F)nnc3c2)n1 | 8.9µM*
O=C(OCc1cccc2ccccc12)c1cnccn1 | i
O=C(CCC1CCCC1)Nc1nc2ccc(F)cc2s1 | i
CC(Sc1nncn1-c1cccc(Cl)c1)c1nc2ccccc2c(=O)[nH]1 (centres undefined) | i
CC(C)(C)c1ccccc1NC(=O)c1ccc(F)cc1F | i
CCOC(=O)CN1CCN(C(=O)CCc2cc3cc(OC)ccc3[nH]c2=O)CC1 | 32µM*
O=C(/C=C/c1cccc(F)c1)NNC(=O)C1CCCCC1 | i
CCC(C)NC(=S)Nc1cc(C)cc(C)c1 (centres undefined) | i
O=C(Cc1ccc(Cl)cc1)NCc1nnc2c(-c3nc(C4CC4)no3)cccn12 | 28µM*
Cc1cc(F)ccc1NC(=O)c1nc2ccccc2nc1N1CCOCC1 | i
O=C(CC1CCCC1)NCc1ccccn1 | i
Cc1ccc(NC(=O)CN(C)C(=O)C2CCN(c3ccc(C(F)(F)F)cn3)CC2)cc1 | i
COc1ccccc1-c1cnc(NC(=O)C2CCOCC2)c2c1CCO2 | i
CC(C)n1cc(CN2CCc3n[nH]c(=O)n3CC2)cn1 | i
COc1ccccc1CNC(=O)c1ccc2c(c1)nc(C)n2-c1ccc(Br)cc1 | i
O=C(Cn1c(=O)c2sccc2n(CC(=O)N2CCCC2)c1=O)Nc1ccc(F)cc1 | i
O=C(c1cc(F)ccc1F)N1CCCC(c2nn[nH]n2)C1 (centres undefined) | i
SMILES | KDM5B inh
CC(C)(CO)NC/C=C/c1ccccc1 | i
COc1cc(F)ccc1-c1ccnc2nc(C3CCC3)nn12 | 28µM*
Cc1cccc(Oc2cnn(-c3ccc(C(F)(F)F)cn3)c(=O)c2Cl)c1C | i
COc1ccc(C(=O)N2CCn3c(nnc3C3CCNCC3)C2)cc1 | i
O=C(NCc1ccc2c(c1)OCO2)c1ccc2c(c1)N(Cc1cccc(Cl)c1)C(=O)c1ccccc1S2 | i
O=C(CCn1cccn1)N1CC(F)(F)C[C@H]1c1nc(C2CC2)no1 | i

Compound activity from PubChem.
